This is an account of results in PubChem BioAssay (NCATS).

Each structure is given as a SMILES string. “And” between values parts separate entries of the source, which are not always exact repeats. Equal entries are not always repeated. Records with an inconclusive call do not appear. Where a call stands in place of a potency, no number is given. The source made the active and inactive calls. Unless noted, the call rests on the fitted dose curve; in most records, active means well fitted curve in the direction sought with a large enough effect; inconclusive means small, poorly fitted or top-dose-only effect, or another doubt; inactive means no such curve, though single readings can be large; an effect the other way counts as inactive or inconclusive.

Assay [1] is described as follows: Primary qHTS for small molecule stabilizers of the endoplasmic reticulum resident proteome: Secreted ER Calcium Modulated Protein (SERCaMP) assay (AID 1508630). In outline: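 The SH-SY5Y reporter protocol was run at 3 concentrations up to 38.3 uM (primary) or 11 concentrations (follow-up): 16 h compound, 100 nM thapsigargin for 4 h, then extracellular luciferase luminescence.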
On the technique in general: qHTS replaces the single test concentration by a dilution series.

Assay [2] concerns the target Cytochrome P450 2D6 (Homo sapiens) (UniProt P10635). Briefly: Cytochrome P450 family 2 subfamily D member 6 (CYP2D6) small molecule antagonists: luciferase biochemical (cell-free) qHTS assay (AID 1645840; active means well fitted curve in the direction sought with a large enough effect in the repeat runs; an effect the other way counts as inactive or inconclusive; further: series mostly up to about 57 µM; nearly all actives have a fitted effect of over 55% in size). In outline:
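P450-Glo CYP2D6 system: proluciferin substrate converted by enzyme to luciferin, read by luminescence proportional to activity. Enzyme-substrate mix with compound 10 min at room temperature, then NADPH regeneration 1 h before detection reagent.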

Assay [3] deals with Cytochrome P450 2C9 (Homo sapiens) (UniProt P11712). Briefly: Cytochrome P450 family 2 subfamily C member 9 (CYP2C9) small molecule antagonists: luciferase biochemical (cell-free) qHTS assay (AID 1645842; active means well fitted curve in the direction sought with a large enough effect in the repeat runs; an effect the other way counts as inactive or inconclusive; further: nearly all actives have a fitted effect of over 55% in size; further: potency means the concentration at half of the fitted maximal effect). In outline: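 P450-Glo CYP2C9 system: proluciferin substrate with enzyme in mix containing 0.4% BSA, 10 min at room temperature, then NADPH regeneration solution added and incubated 1 h at 37C. Detection reagent stopped reaction; luminescence read after 20 min as RLU.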

A short description of assay [4]: Primary qHTS for inhibitors of nuclear receptor binding SET domain protein 2 (NSD2) in an isogenic RCH-ACV NSD2 p.E1099K mutant (9B) (AID 1645876). Further: nearly all actives have a fitted effect of over 70% in size. Further: potency means the concentration at half of the fitted maximal effect.
Assay [5] concerns the target Calcium and integrin-binding protein 1 (Homo sapiens) (UniProt Q99828). Briefly: Primary qHTS for Identification of Calcium Integrin Binding Protein 1 (CIB1) Competitor (AID 1508620).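 Further: GST tagged CIB1 binding a fluorescein labelled alphaIIb integrin peptide tracer; top concentration of the series differs between compounds.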 In outline:
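Fluorescence polarization competition: CIB1-GST (1 uM final) preincubated with compound 15 min at room temperature, then FITC-labeled alphaIIb peptide (100 nM final) added for another 15 min. Polarization read at Ex 480/Em 540.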

Cytochrome P450 2D6 (Homo sapiens), sequence (P10635 whole entry, looked up): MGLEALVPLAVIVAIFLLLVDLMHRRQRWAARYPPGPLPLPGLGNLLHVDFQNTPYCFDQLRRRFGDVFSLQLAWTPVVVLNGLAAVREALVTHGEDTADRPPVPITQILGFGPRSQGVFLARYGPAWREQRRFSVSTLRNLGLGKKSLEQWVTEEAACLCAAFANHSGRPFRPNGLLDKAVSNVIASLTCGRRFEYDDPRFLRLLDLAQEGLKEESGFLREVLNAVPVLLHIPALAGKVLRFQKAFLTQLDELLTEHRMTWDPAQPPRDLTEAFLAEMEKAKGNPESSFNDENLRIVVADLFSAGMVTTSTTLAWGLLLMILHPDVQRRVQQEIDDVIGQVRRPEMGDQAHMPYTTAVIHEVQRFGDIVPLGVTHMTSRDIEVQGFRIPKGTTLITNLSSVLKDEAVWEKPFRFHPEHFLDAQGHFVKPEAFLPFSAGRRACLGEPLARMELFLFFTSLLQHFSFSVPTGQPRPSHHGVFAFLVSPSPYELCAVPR
Calcium and integrin-binding protein 1 (Homo sapiens), sequence (Q99828 whole entry, looked up): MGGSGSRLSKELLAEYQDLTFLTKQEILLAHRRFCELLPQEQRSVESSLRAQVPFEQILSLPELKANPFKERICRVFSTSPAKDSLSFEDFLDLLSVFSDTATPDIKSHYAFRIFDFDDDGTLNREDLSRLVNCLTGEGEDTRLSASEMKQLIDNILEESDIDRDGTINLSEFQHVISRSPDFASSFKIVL
Cytochrome P450 2C9 (Homo sapiens), sequence (P11712 whole entry, looked up): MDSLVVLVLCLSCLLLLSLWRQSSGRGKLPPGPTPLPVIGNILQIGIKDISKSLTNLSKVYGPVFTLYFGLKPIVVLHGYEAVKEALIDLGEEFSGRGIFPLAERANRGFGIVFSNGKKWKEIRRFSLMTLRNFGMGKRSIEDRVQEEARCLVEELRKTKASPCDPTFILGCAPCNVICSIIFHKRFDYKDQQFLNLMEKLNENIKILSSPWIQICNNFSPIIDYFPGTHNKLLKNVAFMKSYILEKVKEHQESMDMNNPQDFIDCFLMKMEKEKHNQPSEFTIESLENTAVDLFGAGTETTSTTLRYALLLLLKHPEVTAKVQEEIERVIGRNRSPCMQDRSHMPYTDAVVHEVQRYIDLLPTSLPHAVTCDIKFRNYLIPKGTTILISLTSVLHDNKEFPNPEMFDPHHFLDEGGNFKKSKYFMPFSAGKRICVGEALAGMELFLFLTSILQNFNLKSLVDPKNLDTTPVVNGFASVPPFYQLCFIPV

As for `OC[C@H]1O[C@@H](Oc2ccc(O)cc2)[C@H](O)[C@@H](O)[C@H]1O`, the Potency entry in assay [1] is “inactive”.
Regarding `CCN1C[C@H](C)n2c(c(O)c3c(=O)n(Cc4ccc(F)c(Cl)c4)nc(C(=O)NC)c32)C1=O`, the Potency result in assay [1], in assay [2] and in assay [4] was “inactive” in each case. The Potency in assay [3] was 8.49 µM (active).
Take `COC(=O)Nc1ccc(-c2nc(N3CCOCC3)c3cnn(C4CCN(C(=O)OC)CC4)c3n2)cc1`: the Potency result in assay [1] is “inactive”. The Potency in assay [4] was 1.05 µM (active).
For the compound `N#Cc1c(N(CC(=O)O)CC(=O)O)sc(C(=O)O)c1CC(=O)O`, the Potency result in assay [4] was “inactive”.
`C[C@@]1(C(=O)Nc2ccc(F)nc2)CCCN1c1nc(Nc2cc(C3CC3)[nH]n2)c2cccn2n1`: the Potency in assay [4] is 2.95 µM (active).
As to `CC[C@H](NC(=O)[C@H](C)NC)C(=O)N1C[C@@H](O)C[C@H]1Cc1c(-c2[nH]c3cc(F)ccc3c2C[C@H]2C[C@H](O)CN2C(=O)[C@H](CC)NC(=O)[C@H](C)NC)[nH]c2cc(F)ccc12`, the Potency result in assay [1] was “inactive”.
In the case of `CCN(CCO)CCCOc1ccc2c(Nc3cc(CC(=O)Nc4cccc(F)c4)[nH]n3)ncnc2c1`, in assay [5], the Potency entry was “inactive”. In addition, the Potency in assay [4] was 5.9 µM (active).
For the compound `CN1N=C(N)c2cn([C@@H]3O[C@H](COP(=O)(O)O)[C@@H](O)[C@@H]3O)c3ncnc1c23`, in assay [5], the Potency result is “inactive”. The Potency in assay [4] was 2.63 µM (active).
Turning to `O=C(NC[C@H](O)CO)c1ccncc1Nc1ccc(I)cc1F`, in assay [1], the Potency result is “inactive”.
The same measure, in the same setting: in the case of `Fc1ccc(C(c2ccc(F)cc2)N2CCN(CC=Cc3ccccc3)CC2)cc1` it was “inactive”; in that of `CN[C@H]1[C@@H](O[C@@H]2[C@H](O[C@@H]3[C@@H](O)[C@@H](O)[C@@H](N=C(N)N)[C@@H](O)[C@@H]3N=C(N)N)O[C@H](C)[C@@]2(O)C=O)O[C@@H](CO)[C@@H](O)[C@H]1O`, “inactive”.
Consider `Cc1ccc(C(=O)N(CCCN)[C@@H](c2oc3cc(Cl)ccc3c(=O)c2Cc2ccccc2)C(C)C)cc1`, for which the Potency entry in assay [1] is “inactive”. Also, the Potency in assay [4] is 0.0332 µM (active).
In the case of `Cn1cnc(-c2cc3nccc(Oc4ccc(NC(=S)NC(=O)Cc5ccccc5)cc4F)c3s2)c1`, the Potency entry in assay [1] and in assay [2] was “inactive” in each case. The Potency in assay [3] was 1.9 µM (active); in assay [4] it was 5.15 µM (active) and 2.95 µM (active).
Regarding `COC(=O)[C@H](c1ccccc1Cl)N1CCc2sccc2C1`, the Potency result in assay [1] and in assay [4] was “inactive” throughout.
On to `COC(=O)N1CCN(Cc2cccc(NC(=O)Nc3ccc(C)nc3)c2F)CC1`, for which the Potency entry in assay [1] and in assay [2] was “inactive” in each case.
On to `C[C@@H]1[C@H](C)CC[C@]2(C(=O)O)CC[C@]3(C)C(=CC[C@@H]4[C@@]5(C)CC[C@H](O)C(C)(C)[C@H]5CC[C@]43C)[C@@H]12`, for which the Potency entry in assay [1] is “inactive”.
`CC[C@@H]([C@H](C)O)n1ncn(-c2ccc(N3CCN(c4ccc(OCC5CO[C@@](Cn6cncn6)(c6ccc(F)cc6F)C5)cc4)CC3)cc2)c1=O` (some centres undefined): the Potency result in assay [1] and in assay [4] was “inactive” throughout.
As for `CC1=C[C@@H]2[C@@H]([C@@H](O)C[C@@]3(C)[C@H]2C[C@@H](C)[C@]3(O)C(=O)CO)[C@@]2(C)Cc3cnn(-c4ccccc4)c3C=C12`, in assay [4], the Potency is 3.32 µM (active).
In the case of `CCNC(=O)Nc1ccc(Oc2ncnc(N)c2C=NOC)cc1Cl`, the Potency result in assay [1], in assay [2] and in assay [3] was “inactive” in each case.
Consider `NC(=O)c1ncn([C@@H]2O[C@H](CO)[C@@H](O)[C@@H]2O)n1`, for which the Potency result in assay [1] is “inactive”.
The same measure, in the same setting: to `CNC1[C@H](O)C(O[C@@H]2C(O)C(O[C@H]3O[C@H]([C@@H](C)NC)CC[C@H]3N)[C@@H](N)C[C@H]2N)OC[C@]1(C)O` (some centres undefined) belongs “inactive”.
With `O=C(NCCCCN1CCOCC1)c1cc2ccccc2o1`, the Potency result in assay [4] was “inactive”.
On to `CCCCCCCCCCCCCCCC(=O)O[C@H]1[C@@H](O)[C@@H](O)[C@@H]([C@H](NC(=O)[C@@H]2C[C@@H](CCC)CN2C)[C@H](C)Cl)O[C@@H]1SC`, for which the Potency entry in assay [1] is “inactive”.
As to `CCOC(=O)[C@H]1O[C@H]1C(=O)N[C@@H](CC(C)C)C(=O)NCCC(C)C`, the Potency result in assay [1] is “inactive”.
